The test has as its system diaphorase (Clostridium kluyveri). In words: diaphorase inhibitors and chemical oxidizers, confirmation, counter-screen for P. falciparum G6PD inhibitor project, biochemical, fluorescence intensity, 10 µM NADPH (AID 504862).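 Further: resorufin red fluorescence formed as diaphorase reduces resazurin using NADPH; 0% = DMSO with enzyme and 100% = DMSO without enzyme.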 The following applies: diaphorase-coupled resazurin reduction, NADPH 10 uM, at 20 µM, stronger effect = higher value.

Data on 31 compounds can be found in PubChem BioAssay AID504862 (Sanford-Burnham Center for Chemical Genomics, 2011).

This is one part of the list. Values without a mark were called inactive. Calls of active or inactive are those of the source.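 How the source made its calls: active means average inhibition reaching 50% or more with the compound at 20 µM; inactive means the rest.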

What is called inhibition is the change of the read-out against control, counted positive when it falls. As for `O=C(Nc1nc(-c2ccncc2)cs1)C1COc2ccccc2O1` (stereo unspecified), the inhibition is -37.4%. Regarding `O=C1/C(=C\c2ccc([N+](=O)[O-])cc2)CS(=O)(=O)C/C1=C/c1ccc([N+](=O)[O-])cc1`, the inhibition was -19.8%.

Turning to `OCCN1CCN(C(=S)c2ccc(-c3ccccc3)cc2)CC1`, the inhibition was -9.62%. In the case of `CCOC(=O)C1=C(c2ccc(OC)cc2)C(=O)c2ccccc2C1=O` it was 84.4% (active). On to `Cc1cccc(C(=O)Nc2nnc(S(=O)(=O)N3CCCCCC3)s2)c1`, for which the inhibition is 46.7%. `C=CCc1ccccc1OCC(=O)N/N=C/c1ccccc1OCC`: the inhibition is 43.3%. `COc1cccc(C(=O)Nc2nnc(S(=O)(=O)N(C)c3ccccc3)s2)c1`: the inhibition was 89.1% (active). For the compound `Cc1ccnc(-n2sc3ccccc3c2=O)n1`, the inhibition was -36%. `Cn1c(-c2sccc2OCc2cccc(C(F)(F)F)c2)n[nH]c1=S`: the inhibition is 4.08%. Then `O=c1[nH]c2ccccc2n2c(-c3ccccc3)nnc12`, with 37.2%. Turning to `COc1ccc2c(c1)c(=Cc1ccc(N(C)C)cc1)c1cc(-c3ccccc3)[n+](C)n12`, the inhibition is 17.5%. As to `CCOc1ccccc1/C=N/NC(=O)CNC(=O)COc1ccccc1`, the inhibition is 96.9% (active). With `Cc1ccc(/C=C/C(=O)Nc2ccc([N+](=O)[O-])c(NC(=O)/C=C/c3ccc(C)o3)c2)o1`, the inhibition is -11.9%. In the case of `COc1ccc(OCc2nnc3n2N=C(c2ccccc2)C(CC(=O)O)S3)cc1` (stereo unspecified) it was -3.99%. In the case of `O=C(NC1=CC(=O)c2ccccc2C1=O)c1ccccc1` it was 48.7%; in that of `c1ccc(-c2cn3c(n2)CCc2ccc4cccnc4c2-3)cc1`, 10.4%.

As for `O=C(Nc1nnc(S(=O)(=O)N2CCOCC2)s1)c1cccc(Br)c1`, the inhibition was 56.5% (active).

Regarding `O=C(Nc1nnc(S(=O)(=O)N2CCCCCC2)s1)c1cccc(Br)c1`, the inhibition was 52.1% (active). In the case of `CCSc1nnc(NC(=O)c2ccc(C)cc2)s1` it was 61.9% (active); in that of `COc1c(O)ccc2c1CN1CCc3cc4c(cc3C1C2)OCO4` (stereo unspecified), 12.4%. Then `CCN1CCCC1CNC(=O)c1ccc2c(c1)NC(=O)/C(=C\c1ccccc1F)S2` (stereo unspecified), with -2.12%; and `COc1cccc(C(=O)Nc2nnc(S(=O)(=O)N3CCCCC3)s2)c1`, with 72.7% (active). In the case of `O=[N+]([O-])c1c(NCCO)cc(Sc2nc3ccccc3s2)c2nonc12` it was -9.49%; in that of `COc1ccc(CCn2c(NN=C3CCCC3)nc3c2c(=O)[nH]c(=O)n3C)cc1`, 7.63%; in that of `COc1ccc(CC(=O)NCC(=O)N/N=C/c2cc(Br)ccc2OC)cc1`, 87.8% (active).

As for `O=C1C=CC(=O)N1c1ccc(N2CCCCC2)cc1`, the inhibition was -20%. In the case of `Cc1ccc(NC(=O)Cn2sc3ccccc3c2=O)cc1`, the inhibition is 0.47%. Consider `CC(C)(C)NC(=O)COc1ccc(CNc2ccc3[nH]c(=O)[nH]c3c2)cc1`, for which the inhibition was 27.4%. In the case of `CCN(CC)c1ccc2oc(=O)c(C)nc2c1` it was 87.7% (active); in that of `COc1cccc(C(=O)Nc2nnc(S(=O)(=O)N3CCOCC3)s2)c1`, 69.5% (active). In the case of `O=C(CN1CCN(c2ccc(O)cc2)CC1)Nc1cc(S(=O)(=O)N2CCOCC2)ccc1Cl` it was -6.79%.
